We go through 26 compounds from PubChem BioAssay (Tox21).

A short description of assay [1]: qHTS assay for small molecule agonists of the p53 signaling pathway (AID 651631; calls by dose curve; further: nearly all actives have a fitted effect of over 15% in size; further: potency means the concentration at half of the fitted maximal effect). Put shortly: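 Quantitative high-throughput format: 4,000 p53RE-bla HCT-116 cells/well, 5 h pre-incubation, 16 h compound exposure at 37 °C, 2 h room-temperature substrate step, fluorescence intensity measured.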
Background: qHTS replaces the single test concentration by a dilution series.

A short description of assay [2]: qHTS assay for small molecules that induce genotoxicity in human embryonic kidney cells expressing luciferase-tagged ATAD5 (AID 651632). Further: nearly all actives have a fitted effect of over 15% in size. In short, it runs like this: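 HEK293T cells carrying luciferase-tagged ATAD5 were given compound or DMSO vehicle and incubated 16 hr at 37C, 5% CO2. Luciferase activity was read after 30 min at room temperature with Amplite; a rise signals genotoxic stress.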

Assay [3] is described as follows: qHTS assay for small molecule agonists of the p53 signaling pathway - cell viability (AID 651633; calls by dose curve;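 further: p53RE-bla HCT reporter cells with a stable beta-lactamase p53 reporter; series mostly up to about 83 µM; nearly all actives have a fitted effect of over 30% in size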). In short, it runs like this: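 Viability counter-read: CellTiter-Glo luminescence (30 min, room temperature) in the same p53RE-bla plates. These plates had been exposed to compounds for 16 h at 37 C.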
A short description of assay [4]: qHTS assay for small molecules that induce genotoxicity in human embryonic kidney cells expressing luciferase-tagged ATAD5 - cell viability (AID 651634; calls by dose curve; further: nearly all actives have a fitted effect of over 25% in size; further: potency means the concentration at half of the fitted maximal effect). Put shortly:
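HEK293T cells carrying luciferase-tagged ATAD5, 2,000 cells/well, exposed to compound for 15.5 hr at 37C. Viability read as live-cell protease activity by CellTiter-Fluor fluorescence after 30 min at 37C.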

The nature of assay [5]: qHTS assay for small molecule disruptors of the mitochondrial membrane potential - cell viability (AID 720634; calls by dose curve;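 further: human HepG2 liver cancer cells; series mostly up to about 83 µM; nearly all actives have a fitted effect of over 20% in size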). In short, it runs like this:
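HepG2 cells, 2,000 per well, attached overnight, then treated 1 hr at 37 C, 5% CO2. Viability read as ATP by CellTiter-Glo luminescence after 30 min at room temperature. Read in the same wells as the m-MPI membrane-potential dye assay.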

A short description of assay [6]: qHTS assay for small molecule disruptors of the mitochondrial membrane potential (AID 720635). Further: potency means the concentration at half of the fitted maximal effect. Put shortly:
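Mitochondrial membrane potential tracked with Mito-MPS dye, red aggregates (ex 540/em 590 nm) against green monomers (ex 490/em 535 nm). Compound treatment 1 hr at 37C, dye 30 min in HepG2.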

The nature of assay [7]: qHTS assay to test for compound auto fluorescence at 590 nm (red) in HepG2 cells (AID 720674). In short, it runs like this:
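Red autofluorescence (Ex/Em 540/590 nm, Rose Bengal sodium equivalents) was measured in HepG2 cells, 2,000 per well in MEM plus 10% FBS, plated overnight at 37 C. Readings were taken 1 hr after adding 23 nL compound or DMSO, at 37 C and 5% CO2.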

The nature of assay [8]: qHTS assay to test for compound auto fluorescence at 535 nm (green) in HepG2 cells (AID 720675).
Assay [9] is described as follows: qHTS assay to test for compound auto fluorescence at 460 nm (blue) in HEK293 cells (AID 720678). Put shortly: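 Measured: blue fluorescence (Ex 405/Em 460 nm) of compound-treated HEK293 cells, incubated overnight at 37C with 5% CO2 and scaled to triamterene equivalents.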
Assay [10] can be described thus: qHTS assay to test for compound auto fluorescence at 590 nm (red) in HEK293 cells (AID 720679). In short, it runs like this:
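Using HEK293 cells at 2,000 per well, the screen added 23 nL of each compound after cell attachment and incubated overnight (37C, 5% CO2). The plate reader then captured red-label fluorescence, Ex/Em 540/590nm.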

Values joined by “and” are separate entries in the source; they are usually repeats but may differ in a detail not shown here. Identical values can stand only once. A number with no mark means an inactive call. Records with an inconclusive call do not appear. Active and inactive are the calls of the source. Unless noted, the call rests on the fitted dose curve; in most records, active means well fitted curve in the direction sought with a large enough effect in the repeat runs; inconclusive means weak or mixed curves; inactive means no such curve, though single readings can be large; an effect the other way counts as inactive or inconclusive.
On the % scale 0 is the no-effect control and ±100 the full control effect.

On to `CC(=O)C(C)C`, for which the Potency entry in assay [1], in [2], in assay [3], in assay [4], in assay [5] and in assay [6] was “inactive” in each case. Also, the Potency result in assay [9] is “inactive”. For the same compound, the compound was called inactive in [7], in assay [8] and in assay [10].
Regarding `Nc1cccc(C(F)(F)F)c1`, the Potency entry in assay [1], in assay [2], in assay [3], in assay [4], in [5] and in [6] was “inactive” each time. Also, in [9], the Potency result is “inactive”. Besides, the compound was called inactive in assay [7], in assay [8] and in [10].
Regarding `NC(N)=S`, the Potency entry in assay [1], in [2], in assay [3], in [4], in assay [5] and in assay [6] was “inactive” throughout. Further, the Potency entry in assay [9] was “inactive”. In addition, the outcome in assay [7], in assay [8] and in assay [10] was inactive.
Regarding `CC1(C)[C@@H](O[C@H]2O[C@H](C(=O)O)[C@@H](O)[C@H](O)[C@H]2O[C@@H]2O[C@H](C(=O)O)[C@@H](O)[C@H](O)[C@H]2O)CC[C@]2(C)[C@H]3C(=O)C=C4[C@@H]5C[C@@](C)(C(=O)O)CC[C@]5(C)CC[C@@]4(C)[C@]3(C)CC[C@@H]12`, the Potency result in [1], in assay [2], in [3], in assay [4], in assay [5] and in [6] was “inactive” throughout. Besides, in assay [9], the Potency entry is “inactive”. Besides, the compound was called inactive in assay [7], in assay [8] and in assay [10].
Regarding `CC(=O)c1nccs1`, the Potency result in [1], in assay [2], in assay [3], in assay [4], in [5] and in [6] was “inactive” in each case. Moreover, the Potency result in assay [9] is “inactive”. The compound was classed as inactive in assay [7], in assay [8] and in assay [10].
With `CC(O)CNCC(C)O` (stereo not drawn), the Potency entry in assay [1], in assay [2], in [3], in [4], in [5] and in assay [6] was “inactive” each time. The Potency entry in assay [9] is “inactive”. Besides, the outcome in assay [7], in assay [8] and in assay [10] was inactive.
Regarding `CC(=O)OC(C)(C)C1CC=C(C)CC1` (stereo not drawn), the Potency result in assay [1], in assay [2], in assay [3], in assay [4], in [5] and in assay [6] was “inactive” in each case. The Potency result in assay [9] is “inactive”. Moreover, the compound was classed as inactive in [7], in assay [8] and in assay [10].
With `c1cnc2c(c1)ccc1cccnc12`, the Potency in [1] was 30.9 µM (active) and 24.3 µM (active); in assay [4] it was 6.92 µM (active) and 3.86 µM (active) and 7.7 µM (active); in [6], 30.6 µM (active). For the same compound, the Potency result in assay [2], in [3], in [5] and in assay [9] was “inactive” throughout. Moreover, the compound was classed as inactive in [7], in assay [8] and in assay [10].
Turning to `CC(C)=CCC/C(C)=C/C=O`, the Potency entry in assay [1], in assay [2], in [3], in assay [4], in assay [5] and in assay [6] was “inactive” each time. The Potency entry in assay [9] is “inactive”. Moreover, the call in [7], in [8] and in assay [10] was inactive.
`N[C@@H](Cc1cc(I)c(Oc2ccc(O)c(I)c2)c(I)c1)C(=O)O`: the Potency entry in [1], in [2], in [3], in assay [4], in assay [5] and in assay [9] was “inactive” each time. Further, the Potency in assay [6] is 23.7 µM (active). Moreover, the compound was called inactive in assay [7], in assay [8] and in assay [10].
As to `NC(=O)c1ncn([C@@H]2O[C@H](CO)[C@@H](O)[C@H]2O)n1`, the Potency in [1] was 13.3 µM (active) and 64.4 µM (active). Besides, the Potency result in assay [2], in [3], in [4], in assay [5], in assay [6] and in assay [9] was “inactive” throughout. The compound was called inactive in assay [7], in assay [8] and in [10].
Consider `COc1ccc([C@@H]2CC(=O)c3c(O)cc(O[C@@H]4O[C@H](CO[C@@H]5O[C@@H](C)[C@H](O)[C@@H](O)[C@H]5O)[C@@H](O)[C@H](O)[C@H]4O)cc3O2)cc1OC`, for which the Potency result in assay [1], in assay [2], in assay [3], in assay [4], in assay [5] and in [6] was “inactive” throughout. Besides, the Potency entry in [9] was “inactive”. Further, the compound was classed as inactive in [7], in assay [8] and in assay [10].
With `O=C(O)Cc1c[nH]c2ccccc12`, the Potency result in [1], in assay [2], in assay [3], in [4], in assay [5] and in assay [6] was “inactive” in each case. Besides, the Potency result in assay [9] was “inactive”. The outcome in assay [7], in [8] and in assay [10] was inactive.
Take `CC/C(C)=N/O`: the Potency result in assay [1], in assay [2], in assay [3], in assay [4], in [5] and in assay [6] was “inactive” each time. The Potency result in assay [9] was “inactive”. Also, the compound was classed as inactive in assay [7], in assay [8] and in assay [10].
In the case of `COc1c(Cl)ccc(Cl)c1C(=O)O`, the Potency result in [2], in assay [3], in [4], in assay [5], in assay [6] and in [9] was “inactive” each time. The compound was called inactive in assay [7], in assay [8] and in assay [10].
As for `O=C1O[C@H]([C@H](O)CO)C(O)=C1O`, the Potency entry in assay [1], in assay [2], in assay [4], in [5], in [6] and in assay [9] was “inactive” in each case. The compound was called inactive in assay [7], in [8] and in assay [10].
As for `C=CC(C)(C)C`, the Potency entry in assay [1], in [2], in assay [3], in assay [4], in assay [5] and in assay [9] was “inactive” throughout. The result in assay [7], in assay [8] and in assay [10] was inactive.
Regarding `COc1cc(NC(=O)CC(C)=O)c(OC)cc1Cl`, the Potency result in assay [2], in assay [3], in [4], in assay [5], in [6] and in assay [9] was “inactive” each time. For the same compound, the call in [7], in [8] and in assay [10] was inactive.
For `CCCCCCCCCCCC(=O)N(C)CC(=O)O`, the Potency result in assay [2], in assay [4], in [5] and in assay [9] was “inactive” each time. For the same compound, in [3], the activity change, negative = cytotoxicity was 23.9% [at 8.08 µM]. For the same compound, in assay [6], the ratio activity, negative = MMP loss was 7.77% [at 8.08 µM]. Besides, the call in assay [7], in assay [8] and in assay [10] was inactive.
Regarding `O=C1OC(=O)c2c(Cl)c(Cl)c(Cl)c(Cl)c21`, the Potency result in assay [2], in [3], in [4], in assay [5], in assay [6] and in [9] was “inactive” each time. Besides, the outcome in [7], in assay [8] and in [10] was inactive.
For the compound `C=C(C)CC(C)(C)C`, the Potency result in assay [1], in assay [2], in [3], in [4], in assay [5] and in assay [9] was “inactive” throughout. In addition, the compound was classed as inactive in assay [7], in assay [8] and in assay [10].
On to `OC1CCCCC1`, for which the Potency result in assay [1], in [2], in [3], in assay [4] and in assay [9] was “inactive” in each case. Further, the compound was called inactive in assay [7], in assay [8] and in assay [10].
As to `Cc1ncc(CO)c(CO)c1O`, the Potency result in assay [1], in assay [3], in [4], in assay [5], in assay [6] and in [9] was “inactive” in each case. Besides, the outcome in assay [7], in assay [8] and in assay [10] was inactive.
`CC(C)(CO)CO`: the Potency result in [1], in [2], in [3], in [4], in assay [5] and in [9] was “inactive” in each case. For the same compound, the compound was called inactive in assay [7], in assay [8] and in [10].
For the compound `CCCN(CCC)C(=O)SCC`, the Potency entry in assay [1], in assay [2], in assay [3], in assay [4], in assay [5] and in assay [6] was “inactive” each time. Further, the Potency result in assay [9] was “inactive”. Besides, the result in [7], in [8] and in assay [10] was inactive.
On to `O=C1C(N(CO)C(=O)NCO)N(CO)C(=O)N1CO` (stereo not drawn), for which the Potency entry in assay [2], in assay [3], in assay [4], in [5], in assay [6] and in [9] was “inactive” in each case. Besides, the compound was called inactive in [7], in assay [8] and in assay [10].
